From PubChem BioAssay AID504389 (National Center for Advancing Translational Sciences (NCATS), 2011)
Results filed as inconclusive are left out. The call rests on the fitted dose curve; in most records, active means well fitted curve in the direction sought with a large enough effect; inconclusive means small, poorly fitted or top-dose-only effect, or effect the other way, or another doubt; inactive means no such curve, though single readings can be large or run the other way.

Biological target: Thyrotropin receptor (Homo sapiens) (UniProt P16473)
Test: qHTS Assay for Antagonists of the Thyroid Stimulating Hormone Receptor: SAR for Probe
Conditions: HEK293-TSHR, TSH-stimulated cAMP HTRF, 2 h; series mostly up to 57.5 µM; activity change, negative = inhibition: at the top concentration
Source text: TSH is an alpha/beta heterodimeric glycoprotein hormone secreted from the anterior pituitary gland which belongs to the glycoprotein hormone family. The actions of TSH are mediated by a seven-transmembrane receptor, which upon TSH binding couples preferentially to the G-alpha (s) protein (Gs), resulting in activation of adenylate cyclase and increase in cyclic adenosine 3', 5' monophosphate (cAMP). The TSH receptor (THSR) is mainly expressed in thyroid follicular cells and regulates their growth and function. This cell based assay was conducted on a TSHR transfected HEK 293 cell line, measuring cAMP stimulation using antibody-based Homogeneous Time Resolved Fluorescence (HTRF). Our goal is to identify small molecules that will inhibit (antagonize) the thyroid-stimulating hormone receptor (TSHR), a member of the 7 transmembrane-spanning receptor (7TMR) family of cell surface receptors. TSHR-mediated hyperthyroidism is important in thyroid pathology. The development of small molecule antagonists of TSHR may lead to therapeutic approaches for TSHR-mediated hyperthyroidism caused by constitutively activating mutations or stimulating auto-antibodies associated with Graves' disease. Graves' disease is the leading cause of hyperthyroidism and is caused by autoantibodies that stimulate TSHR (TsAbs) causing thyroid growth and unregulated overproduction of thyroid hormones and existing treatments have liabilities (agranulocytosis). In addition, TSHRs are known to be expressed in multiple extrathyroidal tissues including bone, brain, kidney, testis, fat and cells of the immune system but the role of the TSHR in these tissues is not clear. Therefore, TSHR antagonists/inverse agonists could be used as probes of extrathyroidal TSHR function. Finally, TSHR inverse agonists, which are a subclass of antagonists that inhibit agonist-independent (or basal or constitutive) TSHR signaling, could be used to inhibit TSH-independent signaling in patients with recurrent or metastatic thyroid cancer who are receiving thyroid hormone to suppress TSH. The present assay presents confirmation data for analogues of series of interest in the primary screening assay.
An anti cAMP antibody contains a fluorescent cryptate tag (excitation 337 nm; emission 620 nm) and the acceptor is cAMP-d2 (excitation 620 nm; emission 665 nm). When antibody and cAMP-d2 interact and are excited by a 337 nm light, a FRET occurs resulting in emission at 665 nm. The assay is competition between cAMP-d2 and cAMP (from the cell lysate). The homogeneous protocol allows for one step dispense after stimulation that is automation friendly. Step, Parameter, Value, Description 1, Cells, 3 uL, 2000 TSHR freshly harvested cells/well 1536 TC treated White solid bottom plate (Cells resuspended in 10 mM HEPES buffered HBSS and 70 uM RO 20-1724) 2, Compound, 23 nL, Libraries and controls 3, Compound, 1 uL, EC80 TSH (4 nM final) 4, Time, 2 hours, 37C 5, Reagent, 2 uL, cAMP antibody diluted 1:20 in lysis buffer 6, Time, 30 minutes, Room temperature 7, Detector, HTRF settings, Viewlux

Thyrotropin receptor (Homo sapiens), sequence (P16473 whole entry, looked up): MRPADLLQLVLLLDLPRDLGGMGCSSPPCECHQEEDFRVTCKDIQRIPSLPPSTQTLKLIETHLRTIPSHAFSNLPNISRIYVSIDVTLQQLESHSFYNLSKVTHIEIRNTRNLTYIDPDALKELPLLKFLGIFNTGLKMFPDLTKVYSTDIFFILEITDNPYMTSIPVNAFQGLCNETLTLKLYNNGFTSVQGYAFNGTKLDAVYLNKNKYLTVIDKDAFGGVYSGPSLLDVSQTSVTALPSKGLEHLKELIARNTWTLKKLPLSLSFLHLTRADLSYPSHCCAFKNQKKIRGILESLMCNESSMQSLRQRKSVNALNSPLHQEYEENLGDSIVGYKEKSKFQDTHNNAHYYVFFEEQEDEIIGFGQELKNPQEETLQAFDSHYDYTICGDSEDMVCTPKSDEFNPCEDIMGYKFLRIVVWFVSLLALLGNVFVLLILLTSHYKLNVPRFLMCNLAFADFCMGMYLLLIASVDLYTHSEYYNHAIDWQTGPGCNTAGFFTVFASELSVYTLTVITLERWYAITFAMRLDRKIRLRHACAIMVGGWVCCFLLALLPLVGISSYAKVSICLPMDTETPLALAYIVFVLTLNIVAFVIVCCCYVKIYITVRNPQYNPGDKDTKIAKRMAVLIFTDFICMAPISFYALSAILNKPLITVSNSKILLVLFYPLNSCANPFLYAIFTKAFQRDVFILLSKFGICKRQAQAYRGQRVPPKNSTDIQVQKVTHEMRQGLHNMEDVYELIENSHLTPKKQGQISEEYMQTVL

Activity change, negative = inhibition, inactive:
COc1ccc(C2Nc3ccccc3C(=O)N2Cc2ccccc2)cc1COc1ccc(NC(=O)c2ccccc2)cc1 (configuration not stated) 1.27%, COc1ccc(C2Nc3ccccc3C(=O)N2CCO)cc1COc1ccc(NC(C)=O)cc1 (configuration not stated) 6.37%, COc1ccc(C2Nc3ccccc3C(=O)N2Cc2cccc(OC)c2OC)cc1COc1c(C)cc(NC(C)=O)cc1C (configuration not stated) -4.15%, COc1ccc(C2Nc3ccccc3C(=O)N2Cc2ccccc2)cc1COc1ccccc1OC (configuration not stated) -0.288%, COc1ccc(C2Nc3ccccc3C(=O)N2Cc2ccccc2)cc1COc1c(C)cccc1C (configuration not stated) -8.19%, COc1ccc(C2Nc3ccccc3C(=O)N2Cc2cccs2)cc1COc1c(C)cccc1C (configuration not stated) -18.8%, COc1ccc(-c2nc3ccccc3c(=O)n2Cc2ccco2)cc1COc1c(C)cccc1C -1.63%
